Compound activity from PubChem.
Sampled rows, rich in hits. Any-hit rate of the full collection: about 0.5%.
E coli growth-1: inhibitors of Escherichia coli growth; 330,000 tested, 0.21% active; OD600 absorbance (no concentration beside the values); AID 1053175; OD600, 23 h; stronger effect = lower value;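 active = OD600 absorbance below the run mean of sample wells minus 3.6 SD, in any replicate, cut at about 0.56 in these data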
Tat export inh: E. coli Tat transport inhibition | E. coli MC4100 TorA-mCherry Tat export, fluorescence | inhibition, % at 10 µM | 340,000 tested, 0.036% active;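 active = mean replicate inhibition at least 50% and at least half of replicates individually reaching 50%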;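 note: exported cargo escapes ClpAP degradation while cytoplasmic cargo is degraded and loses fluorescence; 0% = median of neutral control wells and 100% = median of NaSCN control wells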
E coli growth-2: reduces bacterial viability in AddAB counter-screen | 330,000 tested, 0.27% active | E. coli V3065 growth, OD600 absorbance, 18 h | inhibition, % at 11.9 µM;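 active = inhibition above the campaign's mean inhibition across all tested compounds plus 3 SD, cut at about 9.9% in these data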;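 note: uninfected addAB+ strain grown without phage in ampicillin broth; 0% = DMSO wells and 100% = ciprofloxacin 0.95 µg/ml wells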
AddAB inh: less growth of phage-infected E. coli with AddAB; E. coli expressing H. pylori AddAB, absorbance growth; inhibition, % at 11.9 µM; 330,000 tested, 0.29% active; in the data active = inhibition above about 12%;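 note: 0% = vehicle wells of infected cells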
phage Ecoli inh: E. coli growth loss with phage present | growth absorbance | inhibition, % at 11.9 µM | 360,000 tested, 0.26% active; in the data active = inhibition above about 11%
AddAB confirm: growth loss of T4-infected E. coli expressing H. pylori AddAB, confirmed; shares compounds with AddAB inh; inhibition, % at 11.9 µM; 880 tested, 64% active; E. coli V3065 expressing H. pylori AddAB, T4 phage, OD; T4 phage with gene 2 nonsense mutations;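 active = mean inhibition above a set limit taken from the earlier primary screen, cut at about 13% in these data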;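 note: higher means less bacterial growth since AddAB block lets phage replicate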
RecBCD counter: AddAB counter-screen: growth loss of RecBCD+ E. coli infected with mutant T4 phage; shares compounds with AddAB inh; E. coli V66 + mutant T4 phage, OD growth; inhibition, % at 11.9 µM; 880 tested, 73% active; AID 488955;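 active = mean inhibition above the mean of solvent-only control wells plus 3 SD, cut at about 4% in these data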;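 note: optical density read after an 18 h incubation at 37 °C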
bact viab count: counter-screen for AddAB inhibitors: inhibitors of bacterial viability. shares compounds with AddAB inh. absorbance (AddAB counterscreen). inhibition, % at 11.9 µM. 880 tested, 35% active. AID 488956; in the data active = inhibition above about 25%
RecBCD conf: confirmation: growth loss of phage-infected RecBCD+ E. coli (RecBCD inhibitor screen); inhibition, % at 11.9 µM; shares compounds with phage Ecoli inh; E. coli V66 + T4 2- phage, growth OD; 890 tested, 45% active;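 active = mean inhibition over triplicates exceeding the hit threshold derived in the original primary screen, cut at about 11% in these data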
Ecoli viability: counter-screen for RecBCD inhibitors: inhibitors of bacterial viability | shares compounds with phage Ecoli inh | E. coli viability, absorbance (OD) growth | inhibition, % at 11.9 µM | 890 tested, 29% active; in the data active = inhibition above about 20%;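 note: E. coli strain V66 grown with compound alone and no phage infection; 0% = bacteria with DMSO vehicle only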
AddAB phage OD: growth loss of phage-infected AddAB E. coli, RecBCD counter-screen; inhibition, % at 11.9 µM; E. coli expressing H. pylori AddAB + T4 phage, OD growth; gene 2 mutant T4, recBCD-deleted host; 890 tested, 45% active; shares compounds with phage Ecoli inh;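 active = mean inhibition above the solvent-only control wells' mean plus 3 SD, cut at about 22% in these data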;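 note: higher means less bacterial growth from phage killing when AddAB is blocked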
* hit, by the source's call; / = no result given.

SMILES | E coli growth-1 | Tat export inh | E coli growth-2 | AddAB inh | phage Ecoli inh | AddAB confirm | RecBCD counter | bact viab count | RecBCD conf | Ecoli viability | AddAB phage OD
COC(=O)c1sc2ccccc2c1C(=O)OC | 0.673 | -8.3 | / | / | 2.0 | / | / | / | / | / | /
O=C1C2C(c3ccc(Cl)cc3)N3C(=O)N(c4cccc(Cl)c4)C(=O)[C@@]3(Cc3ccccc3)C2C(=O)N1C1CCCCC1 (stereo partly specified) | 0.702 | / | / | / | / | / | / | / | / | / | /
O=C(c1ccc([N+](=O)[O-])o1)N1CCc2ccccc21 | 0.461* | 6.0 | 94.2* | 96.5* | 21.3* | 101.7* | 20.2* | 84.1* | 10.0 | 12.9 | 98.0*
O=C(NOCc1ccccc1)OCc1ccccc1 | 0.675 | 0.7 | / | / | 2.6 | / | / | / | / | / | /
COc1ccc(C2C3C=CCC[C@@]3(C)C(=O)N2Cc2ccccc2)cc1Cl (stereo partly specified) | 0.717 | / | / | / | / | / | / | / | / | / | /
CC(=NNc1ccc([N+](=O)[O-])cc1)c1ccc(C)cc1C | 0.705 | / | / | / | / | / | / | / | / | / | /
CCOc1ccc(OCC(=O)Nc2ccccc2C(F)(F)F)cc1 | 0.715 | 2.3 | 0.0 | -1.2 | 4.1 | / | / | / | / | / | /
Nc1ccc(S(=O)(=O)Nc2ccc(Cl)nn2)cc1 | 0.591 | -1.1 | 12.1* | 19.5* | 16.0* | 19.4* | 11.1* | 29.9* | 11.6* | 8.4 | 39.3*
O=C(NCc1ccco1)C1CCN(S(=O)(=O)c2ccccc2C(F)(F)F)CC1 | 0.69 | 2.9 | -1.2 | -2.1 | 0.6 | / | / | / | / | / | /
CCC(=O)NC(c1ccc(OC)cc1)c1cc(Cl)c2cccnc2c1O (stereo unspecified) | 0.65 | 0.0 | 23.1* | 26.1* | 20.5* | 20.6* | 22.6* | 18.4 | 12.8* | 17.0 | 21.5*
CC1CN(C(C)CO)C(=O)c2cccc(NS(=O)(=O)c3cn(C)cn3)c2OC1CN(C)Cc1ccc(-c2ccccc2)cc1 (stereo unspecified) | 0.715 | / | / | / | / | / | / | / | / | / | /
CCn1cc(C(=O)O)c(=O)c2cc(F)c(N3CCN(S(=O)(=O)c4ccc(NC(C)=O)cc4)CC3)cc21 | 0.06* | 8.3 | 100.1* | 98.9* | 96.5* | 100.9* | 97.4* | 100.9* | 72.1* | 100.9* | 104.3*
CN1C(=O)C2C(C=Cc3ccccc3)N3C(=O)CN(Cc4ccccn4)C(=O)[C@@]3(C)C2C1=O (stereo partly specified) | 0.683 | / | / | / | / | / | / | / | / | / | /
Cc1n[nH]c(=S)n(NC(=O)CC(=O)Nn2c(=S)[nH]nc(C)c2=O)c1=O | 0.639 | -0.3 | 12.6* | 18.5* | 15.5* | 33.0* | 15.0* | 31.5* | 13.8* | 15.3 | 35.0*
Cc1ccc(C(C)C)c(OCc2ccc(C(=O)N/N=C/c3ccc(O)cc3O)cc2)c1 | / | -6.6 | 14.7* | 12.9* | 26.8* | 15.1* | 17.7* | 20.3 | 14.4* | 16.9 | 23.6*
O=C(NN=Cc1cccnc1)c1ccc([N+](=O)[O-])cc1 | 0.659 | / | / | / | / | / | / | / | / | / | /
O=C(CN1CCN(S(=O)(=O)c2ccc(Br)cc2)CC1)NN=Cc1ccncc1 | 0.678 | / | / | / | / | / | / | / | / | / | /
COc1ccc2cc(C(c3nnnn3C3CCCCC3)N3CCCCCC3)c3nnnn3c2c1 (stereo unspecified) | 0.728 | -5.9 | 0.2 | 0.4 | 0.5 | / | / | / | / | / | /
CC(C)c1cc(C(C)C)c(S(=O)(=O)N2c3ccccc3[C@@]3(Br)CC4C(=O)NC(Cc5ccccc5)C(=O)N4C23)c(C(C)C)c1 (stereo partly specified) | 0.72 | / | / | / | / | / | / | / | / | / | /
COc1cccc(C=Nn2c(-c3cc(C)[nH]n3)n[nH]c2=S)c1O | 0.687 | / | / | / | / | / | / | / | / | / | /
CCOC(=O)c1cn(CC)c2cc(N3CCN(C)CC3)c(F)cc2c1=O | 0.0675* | 1.7 | 97.2* | 98.9* | 26.5* | 102.0* | 19.5* | 100.4* | 11.3* | 12.5 | 88.5*
CC(C)Oc1ccc(Cc2cnc(N)nc2N)cc1 | 0.0465* | 4.5 | 8.6 | 12.3* | 12.5* | 52.8* | 13.6* | 12.5 | 11.4* | 7.3 | 11.6
O=C1c2ccccc2C2=Nc3ccccc3SC(c3ccc(Cl)cc3)C12 (stereo unspecified) | 0.655 | -57.2 | 35.6* | 24.5* | 22.1* | 38.9* | 29.6* | 51.7* | 18.2* | 15.6 | 42.3*
N#C/C(=C(/O)c1ccc([N+](=O)[O-])o1)c1nc2ccccc2[nH]1 | 0.466* | 4.8 | 13.5* | 19.2* | 13.4* | 95.8* | 63.2* | 97.8* | 34.9* | 64.0* | 100.6*
O=C(NCc1nc2ccccc2[nH]1)C1=CC(c2ccc3c(c2)OCO3)CC(OCc2ccc(CO)cc2)O1 (stereo unspecified) | 0.72 | / | / | / | / | / | / | / | / | / | /
SMILES | E coli growth-1 | Tat export inh | E coli growth-2 | AddAB inh | phage Ecoli inh | AddAB confirm | RecBCD counter | bact viab count | RecBCD conf | Ecoli viability | AddAB phage OD
CCOc1ccc2oc(C(=O)NNC(=O)c3ccccc3O)c(C)c2c1 | 0.682 | -7.6 | 25.5* | 25.0* | 20.5* | 14.7* | 20.5* | 14.9 | 7.7 | 10.9 | 19.5
CC(C)c1ccc(NC(=O)CSc2nc3ncccc3[nH]2)cc1 | 0.679 | 17.7 | 3.0 | 2.7 | 8.4 | / | / | / | / | / | /
CCn1cc(C(=O)Nc2ncccc2O)c(=O)c2cc(F)c(N3CCN(C(=O)c4ccco4)CC3)cc21 | 0.112* | -5.4 | 63.6* | 92.7* | 14.6* | 101.8* | 4.9* | 77.3* | 2.5 | 3.3 | 85.8*
CCCNC(=O)c1ccc2c(=O)c(O)c(-c3ccc(C)cc3)[nH]c2c1 | / | -12.1 | 24.9* | 22.6* | 21.1* | 19.6* | 16.5* | 16.4 | 7.8 | 10.7 | 23.5*
Nc1c(Cl)ncnc1N/N=C/c1ccc2ccccc2n1 | / | -2.0 | 24.0* | 26.5* | 25.7* | 23.4* | 18.1* | 20.5 | 11.1* | 12.2 | 20.4
CCn1cc(C(=O)O)c(=O)c2cc(F)c(N3CCN(C(=S)NC(=O)c4ccccc4C)CC3)cc21 | 0.071* | 58.6* | 100.4* | 98.6* | 97.1* | 99.4* | 100.7* | 99.9* | 103.6* | 105.2* | 104.3*
COC(=O)C(C)NC(=S)N1CCN(c2c(F)cc3c(=O)c(C(=O)O)cn(C4CC4)c3c2OC)CC1C (stereo unspecified) | 0.0665* | 16.9 | 101.9* | 102.8* | 99.5* | 102.0* | 99.6* | 101.7* | 104.1* | 104.4* | 103.8*
NC1=NCC(Cc2ccc(O)cc2)N1CCc1cc(C(F)(F)F)cc(C(F)(F)F)c1 (stereo unspecified) | 0.681 | / | / | / | / | / | / | / | / | / | /
CCn1cc(C(=O)NCCN(C)C)c(=O)c2cc(F)c(N3CCN(C)CC3)cc21 | 0.0525* | 8.0 | 98.0* | 100.7* | 96.4* | 103.6* | 98.8* | 103.9* | 49.0* | 87.2* | 98.8*
